# Laboratory results reported in the supplement of paper PMC4022240.
# ± gives the standard deviation.
# T1: HaloTag-ATRX ADD domain (163-292)
# T1 chain: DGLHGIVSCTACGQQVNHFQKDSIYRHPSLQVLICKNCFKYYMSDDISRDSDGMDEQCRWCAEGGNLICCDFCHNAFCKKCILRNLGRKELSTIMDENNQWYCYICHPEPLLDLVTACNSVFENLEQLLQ
# Molecular target: T1, HaloTag-ATRX ADD domain (163-292)
# Experiment: peptide microarray binding signal (635 nm), min-max normalized on array (fraction of array maximum); higher = stronger binding
# Details: peptide region: Unmod H1 variant; binder concentration: 50 nM
# Outline: (§1)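 Within each library, mean intensities of triplicate spots were min-max scaled to give the binding signal. The spots were histone 13-mer peptide–cellulose conjugates on nitrocellulose with a Cy3 tracer, blocked overnight at 4°C. They were then probed for 1 h at 4°C using biotin-labelled HaloTag reader fusions (10 nM to 1 μM) with streptavidin-Alexa Fluor 647 or rabbit histone antibodies (1:10,000 to 1:2,000) with anti-rabbit Alexa 647, and scanned at 635 nm for signal and 532 nm for misprints on an Axon GenePix 4000B.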
row,Binder,peptide microarray binding signal
1,AKKKLAATPKKAK [Unmod H1 variant A K K K L A A T P K K A K],0.01188 ± 3e-05
2,DSQIKLSIKRLVT [Unmod H1 variant D S Q I K L S I K R L V T],0.0155 ± 0.00047
3,KPKATPVKKAKKK [Unmod H1 variant K P K A T P V K K A K K K],0.0137 ± 0.0012
4,SFRLAKSDEPKKS [Unmod H1 variant S F R L A K S D E P K K S],0.0196 ± 0.0052
5,KAASKAPTKKPKA [Unmod H1 variant K A A S K A P T K K P K A],0.0142 ± 0.00045
6,SHYKVGENADSQI [Unmod H1 variant S H Y K V G E N A D S Q I],0.00937 ± 0.00014
7,SDMIVAAIQAEKN [Unmod H1 variant S D M I V A A I Q A E K N],0.0102 ± 0.00022
8,TKKEIKKVATPKK [Unmod H1 variant T K K E I K K V A T P K K],0.0108 ± 0.00026
9,TENSTSAPAAKPK [Unmod H1 variant T E N S T S A P A A K P K],0.0132 ± 0.00019

# Same assay, conditions: peptide region: Unmod H1 variant; binder concentration: 500 nM
row,Binder,peptide microarray binding signal
1,AKKKLAATPKKAK [Unmod H1 variant A K K K L A A T P K K A K],0.0112 ± 0.00064
2,DSQIKLSIKRLVT [Unmod H1 variant D S Q I K L S I K R L V T],0.0281 ± 0.00085
3,KPKATPVKKAKKK [Unmod H1 variant K P K A T P V K K A K K K],0.0124 ± 0.00028
4,SFRLAKSDEPKKS [Unmod H1 variant S F R L A K S D E P K K S],0.0223 ± 0.001
5,KAASKAPTKKPKA [Unmod H1 variant K A A S K A P T K K P K A],0.0141 ± 0.00028
6,SHYKVGENADSQI [Unmod H1 variant S H Y K V G E N A D S Q I],0.00671 ± 0.00048
7,SDMIVAAIQAEKN [Unmod H1 variant S D M I V A A I Q A E K N],0.00514 ± 0.00038
8,TKKEIKKVATPKK [Unmod H1 variant T K K E I K K V A T P K K],0.00952 ± 0.00026
9,TENSTSAPAAKPK [Unmod H1 variant T E N S T S A P A A K P K],0.0173 ± 0.002

# Molecular target: HaloTag-ING2 PHD (mouse Ing2 200-280)
# Experiment: as above
# Details: peptide region: Unmod H1 variant; binder concentration: 10 nM
# Outline: as §1
row,Binder,peptide microarray binding signal
1,AKKKLAATPKKAK [Unmod H1 variant A K K K L A A T P K K A K],0.00203 ± 2.1e-05
2,DSQIKLSIKRLVT [Unmod H1 variant D S Q I K L S I K R L V T],0.003819 ± 3.5e-05
3,KPKATPVKKAKKK [Unmod H1 variant K P K A T P V K K A K K K],0.00209 ± 5.3e-05
4,SFRLAKSDEPKKS [Unmod H1 variant S F R L A K S D E P K K S],0.00448 ± 0.00019
5,KAASKAPTKKPKA [Unmod H1 variant K A A S K A P T K K P K A],0.00257 ± 0.00013
6,SHYKVGENADSQI [Unmod H1 variant S H Y K V G E N A D S Q I],0.00197 ± 2.3e-05
7,SDMIVAAIQAEKN [Unmod H1 variant S D M I V A A I Q A E K N],0.00555 ± 0.00034
8,TKKEIKKVATPKK [Unmod H1 variant T K K E I K K V A T P K K],0.00185 ± 3.8e-05
9,TENSTSAPAAKPK [Unmod H1 variant T E N S T S A P A A K P K],0.005132 ± 2.5e-05

# Same assay, conditions: peptide region: Unmod H1 variant; binder concentration: 100 nM
row,Binder,peptide microarray binding signal
1,AKKKLAATPKKAK [Unmod H1 variant A K K K L A A T P K K A K],0.00397 ± 0.00028
2,DSQIKLSIKRLVT [Unmod H1 variant D S Q I K L S I K R L V T],0.00801 ± 0.00074
3,KPKATPVKKAKKK [Unmod H1 variant K P K A T P V K K A K K K],0.00319 ± 0.00028
4,SFRLAKSDEPKKS [Unmod H1 variant S F R L A K S D E P K K S],0.0192 ± 0.0084
5,KAASKAPTKKPKA [Unmod H1 variant K A A S K A P T K K P K A],0.019 ± 0.0066
6,SHYKVGENADSQI [Unmod H1 variant S H Y K V G E N A D S Q I],0.00298 ± 0.00012
7,SDMIVAAIQAEKN [Unmod H1 variant S D M I V A A I Q A E K N],0.00326 ± 5.1e-05
8,TKKEIKKVATPKK [Unmod H1 variant T K K E I K K V A T P K K],0.00482 ± 0.0004
9,TENSTSAPAAKPK [Unmod H1 variant T E N S T S A P A A K P K],0.00694 ± 0.00038

# Molecular target: anti-H3K4me3 antibody ab8580
# Experiment: as above
# Details: peptide region: Unmod H1 variant; binder concentration: 1:2,000 dilution
# Outline: as §1
row,Binder,peptide microarray binding signal
1,AKKKLAATPKKAK [Unmod H1 variant A K K K L A A T P K K A K],0.000415 ± 8.4e-06
2,DSQIKLSIKRLVT [Unmod H1 variant D S Q I K L S I K R L V T],0.000623 ± 3.1e-05
3,KPKATPVKKAKKK [Unmod H1 variant K P K A T P V K K A K K K],0.000547 ± 2.7e-05
4,SFRLAKSDEPKKS [Unmod H1 variant S F R L A K S D E P K K S],0.001 ± 0.00013
5,KAASKAPTKKPKA [Unmod H1 variant K A A S K A P T K K P K A],0.000963 ± 1.4e-05
6,SHYKVGENADSQI [Unmod H1 variant S H Y K V G E N A D S Q I],0.000227 ± 4.2e-06
7,SDMIVAAIQAEKN [Unmod H1 variant S D M I V A A I Q A E K N],0.00111 ± 2.4e-05
8,TKKEIKKVATPKK [Unmod H1 variant T K K E I K K V A T P K K],0.000604 ± 3e-05
9,TENSTSAPAAKPK [Unmod H1 variant T E N S T S A P A A K P K],0.000906 ± 4.9e-05

# Same assay, conditions: peptide region: Unmod H1 variant; binder concentration: 1:10,000 dilution
row,Binder,peptide microarray binding signal
1,AKKKLAATPKKAK [Unmod H1 variant A K K K L A A T P K K A K],0.000799 ± 2.2e-05
2,DSQIKLSIKRLVT [Unmod H1 variant D S Q I K L S I K R L V T],0.00137 ± 1.3e-05
3,KPKATPVKKAKKK [Unmod H1 variant K P K A T P V K K A K K K],0.00126 ± 2.2e-05
4,SFRLAKSDEPKKS [Unmod H1 variant S F R L A K S D E P K K S],0.00154 ± 9.8e-05
5,KAASKAPTKKPKA [Unmod H1 variant K A A S K A P T K K P K A],0.001027 ± 1e-05
6,SHYKVGENADSQI [Unmod H1 variant S H Y K V G E N A D S Q I],0.000571
7,SDMIVAAIQAEKN [Unmod H1 variant S D M I V A A I Q A E K N],0.00126 ± 4.3e-05
8,TKKEIKKVATPKK [Unmod H1 variant T K K E I K K V A T P K K],0.000628 ± 6.7e-06
9,TENSTSAPAAKPK [Unmod H1 variant T E N S T S A P A A K P K],0.00188 ± 3.5e-05

# Molecular target: anti-H3K9me3 antibody ab8898
# Experiment: as above
# Details: peptide region: Unmod H1 variant; binder concentration: 1:2,000 dilution
# Outline: as §1
row,Binder,peptide microarray binding signal
1,AKKKLAATPKKAK [Unmod H1 variant A K K K L A A T P K K A K],0.000272
2,DSQIKLSIKRLVT [Unmod H1 variant D S Q I K L S I K R L V T],0.000513 ± 9.7e-06
3,KPKATPVKKAKKK [Unmod H1 variant K P K A T P V K K A K K K],0.0008 ± 0.00013
4,SFRLAKSDEPKKS [Unmod H1 variant S F R L A K S D E P K K S],0.000785 ± 0.00015
5,KAASKAPTKKPKA [Unmod H1 variant K A A S K A P T K K P K A],0.000257 ± 5.3e-06
6,SHYKVGENADSQI [Unmod H1 variant S H Y K V G E N A D S Q I],0.000181
7,SDMIVAAIQAEKN [Unmod H1 variant S D M I V A A I Q A E K N],0.000559 ± 2.9e-05
8,TKKEIKKVATPKK [Unmod H1 variant T K K E I K K V A T P K K],0.000121 ± 1.3e-06
9,TENSTSAPAAKPK [Unmod H1 variant T E N S T S A P A A K P K],0.00136 ± 1.7e-05

# Same assay, conditions: peptide region: Unmod H1 variant; binder concentration: 1:10,000 dilution
row,Binder,peptide microarray binding signal
1,AKKKLAATPKKAK [Unmod H1 variant A K K K L A A T P K K A K],0.00098 ± 4.6e-05
2,DSQIKLSIKRLVT [Unmod H1 variant D S Q I K L S I K R L V T],0.00127 ± 2.5e-05
3,KPKATPVKKAKKK [Unmod H1 variant K P K A T P V K K A K K K],0.000634 ± 1.2e-05
4,SFRLAKSDEPKKS [Unmod H1 variant S F R L A K S D E P K K S],0.000923 ± 9.6e-06
5,KAASKAPTKKPKA [Unmod H1 variant K A A S K A P T K K P K A],0.000807 ± 1.5e-05
6,SHYKVGENADSQI [Unmod H1 variant S H Y K V G E N A D S Q I],0.000404 ± 4.4e-06
7,SDMIVAAIQAEKN [Unmod H1 variant S D M I V A A I Q A E K N],0.00104 ± 2.1e-05
8,TKKEIKKVATPKK [Unmod H1 variant T K K E I K K V A T P K K],0.000519 ± 5.6e-06
9,TENSTSAPAAKPK [Unmod H1 variant T E N S T S A P A A K P K],0.0015 ± 2.5e-05

# Molecular target: T1, HaloTag-ATRX ADD domain (163-292)
# Experiment: as above
# Details: peptide region: H4 53-65; peptide modifications: H4K59me3; binder concentration: 50 nM
# Outline: as §1
row,Binder,peptide microarray binding signal
1,ETRGVLKVFLENV [H4 53-65 E T R G V L Kme3 V F L E N V],0.00755 ± 0.00027

# Same assay, conditions: peptide region: H4 53-65; peptide modifications: H4K59me3; binder concentration: 500 nM
row,Binder,peptide microarray binding signal
1,ETRGVLKVFLENV [H4 53-65 E T R G V L Kme3 V F L E N V],0.00719 ± 0.00011

# Molecular target: HaloTag-ING2 PHD (mouse Ing2 200-280)
# Experiment: as above
# Details: peptide region: H4 53-65; peptide modifications: H4K59me3; binder concentration: 10 nM
# Outline: as §1
row,Binder,peptide microarray binding signal
1,ETRGVLKVFLENV [H4 53-65 E T R G V L Kme3 V F L E N V],0.0074 ± 5.7e-05

# Same assay, conditions: peptide region: H4 53-65; peptide modifications: H4K59me3; binder concentration: 100 nM
row,Binder,peptide microarray binding signal
1,ETRGVLKVFLENV [H4 53-65 E T R G V L Kme3 V F L E N V],0.006945 ± 4.9e-05

# Molecular target: anti-H3K4me3 antibody ab8580
# Experiment: as above
# Details: peptide region: H4 53-65; peptide modifications: H4K59me3; binder concentration: 1:2,000 dilution
# Outline: as §1
row,Binder,peptide microarray binding signal
1,ETRGVLKVFLENV [H4 53-65 E T R G V L Kme3 V F L E N V],0.00549 ± 0.00064

# Same assay, conditions: peptide region: H4 53-65; peptide modifications: H4K59me3; binder concentration: 1:10,000 dilution
row,Binder,peptide microarray binding signal
1,ETRGVLKVFLENV [H4 53-65 E T R G V L Kme3 V F L E N V],0.00616 ± 0.00023

# Molecular target: anti-H3K9me3 antibody ab8898
# Experiment: as above
# Details: peptide region: H4 53-65; peptide modifications: H4K59me3; binder concentration: 1:2,000 dilution
# Outline: as §1
row,Binder,peptide microarray binding signal
1,ETRGVLKVFLENV [H4 53-65 E T R G V L Kme3 V F L E N V],0.017 ± 0.0023

# Same assay, conditions: peptide region: H4 53-65; peptide modifications: H4K59me3; binder concentration: 1:10,000 dilution
row,Binder,peptide microarray binding signal
1,ETRGVLKVFLENV [H4 53-65 E T R G V L Kme3 V F L E N V],0.0133 ± 0.00048
